# Assay outcomes: PubChem BioAssay, National Center for Advancing Translational Sciences (NCATS)
# pAkt inh: blocks phosphorylation of Akt | Neuro2A IGF-stimulated pAkt S473 HTRF, 20 min; active compounds read low | activity change, % for hits at 50 µM | hit rate 0.32% among 360,000 | AID 651550; in the data active = activity change below about -80%; inconclusive = mostly about -51% to -80%
#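 Neuro2A cells in DMEM with 0.5% FBS, overnight at 37 deg C, given compound at single 50 µM final, then IGF (6 nM final) for 20 min at 37 deg C. Lysed; phospho-Akt Ser473 by HTRF after 24 h, 665/615 ratio.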
# CCT modulator: modulators of cytosolic chaperonin (CCT/TRiC) activity; purified chaperonin ATPase assay, HTRF ADP detection, 30 min; activity change, % (concentration not given with the values), hits read low; hit rate 0.3% among 360,000; AID 651819; in the data active = activity change below about -30%
#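 First, chaperonin was dispensed at 40 nM or 20 nM final depending on batch activity. Next, compounds were pinned at 76 uM and ATP added at 10 uM. After 30 min at 37 °C, ADP detection reagents ran 30 min at ambient temperature.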
# CtBP-E1A inh: inhibitors of CtBP/E1A interaction; activity change, % (no concentration beside the values); AlphaScreen GST-E1A/His-CtBP binding, 1536-well; active compounds read low; hit rate 0.49% among 340,000; AID 651724
#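 GST-E1A and His-tagged CtBP (125 nM each as 5X stock) were preincubated with pin-transferred compound for 2 h at 37 °C in the dark, then glutathione donor and nickel acceptor beads were added for 1 h before AlphaScreen reading.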
# Six1-Eya2 blk: blocks human Six1 binding to Eya2; hit rate 0.56% among 360,000; Q15475+O00167; activity change, % (test concentration not listed); AlphaScreen GST-Six1/His-Eya2 binding, biochemical; active compounds read low
# Target sequence (O00167 whole entry, looked up): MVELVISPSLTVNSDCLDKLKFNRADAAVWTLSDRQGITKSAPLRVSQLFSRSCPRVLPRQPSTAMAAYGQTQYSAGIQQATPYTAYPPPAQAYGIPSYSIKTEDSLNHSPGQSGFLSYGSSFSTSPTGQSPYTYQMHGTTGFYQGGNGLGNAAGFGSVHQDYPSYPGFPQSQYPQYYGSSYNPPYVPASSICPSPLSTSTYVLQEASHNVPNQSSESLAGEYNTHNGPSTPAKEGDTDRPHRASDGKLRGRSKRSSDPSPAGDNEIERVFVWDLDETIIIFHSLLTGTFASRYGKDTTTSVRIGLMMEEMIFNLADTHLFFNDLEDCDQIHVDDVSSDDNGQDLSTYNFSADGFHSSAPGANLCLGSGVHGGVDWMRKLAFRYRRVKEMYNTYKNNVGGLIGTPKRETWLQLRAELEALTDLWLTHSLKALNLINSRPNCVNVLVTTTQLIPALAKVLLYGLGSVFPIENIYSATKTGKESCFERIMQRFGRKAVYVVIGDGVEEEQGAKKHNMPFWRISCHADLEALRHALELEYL
# Target sequence (Q15475 whole entry, looked up): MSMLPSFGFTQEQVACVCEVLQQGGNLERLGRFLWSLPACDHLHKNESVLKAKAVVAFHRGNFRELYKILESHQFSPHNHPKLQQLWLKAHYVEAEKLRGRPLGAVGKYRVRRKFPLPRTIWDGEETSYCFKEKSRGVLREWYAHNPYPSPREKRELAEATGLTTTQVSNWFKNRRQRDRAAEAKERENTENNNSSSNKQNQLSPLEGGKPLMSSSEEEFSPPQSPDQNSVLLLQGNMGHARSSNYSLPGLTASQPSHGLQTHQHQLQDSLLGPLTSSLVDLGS
#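 Homogeneous AlphaScreen proximity assay pairing GST-Six1 with His-tagged Eya2 (added as 5X mix: 250 nM and 500 nM) in 50 mM Tris pH 8.0, 300 mM NaCl, 1 mM TCEP. Glutathione donor and nickel acceptor beads; 1 h, 37 °C, dark.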
# Numbers stand for hits; – = inactive; ? = inconclusive; · = no result shown. This is a sample that favours compounds with a hit; in the whole collection about 1.3% have one here. Cut-off read from the data, not from the text of the source, unless noted: active = activity change below about -65%; inconclusive = mostly about -30% to -63%; inactive = weaker than that.
SMILES,pAkt inh,CCT modulator,CtBP-E1A inh,Six1-Eya2 blk
O=C(O)CCCCCNS(=O)(=O)c1cccc2c1C(=O)c1ccccc1C2=O,–,–,–,-76.4
CCOc1ccc(NC(=O)CN(C)C(=O)c2ccccc2OCc2c(C)noc2C)cc1OCC,–,–,–,–
O=C(N/N=C/C(Cl)=C/c1ccc([N+](=O)[O-])cc1)C(=O)Nc1cccc(C(=O)O)c1,–,–,-92.1,?
CCn1c(-c2cc(-c3cc(C)ccc3C)nc3ccccc23)n[nH]c1=S,–,-72.2,–,–
COCCN(C(=O)COC(=O)c1c(C)nn(-c2ccccc2)c1C)c1c(N)n(Cc2ccccc2)c(=O)[nH]c1=O,–,–,–,–
CCOc1ccc2nc3c(cc2c1)CN(CCOC)C(=NC)S3,-88%,–,–,–
COc1ccc(NC2=NCCC(=O)N2Cc2cccs2)cc1,-111%,–,–,–
O=C(NCCOC(=O)c1ccc(C(=O)OCCNC(=O)c2cccnc2)s1)c1cccnc1,–,-56,–,–
COCCNC(=O)C1(C)CCCN(Cc2cc(-c3ccccc3)on2)C1 (stereo not given),–,–,–,–
COC(=O)CC1C(=O)NCCN1C(=S)Nc1ccc(F)cc1 (stereo not given),–,–,–,–
CCCSc1ccc([C@H]2N[C@@](C)(C(=O)OC)[C@H]3C(=O)N(CC)C(=O)[C@@H]23)cc1,–,–,·,–
O=C(N/N=C/c1ccc([N+](=O)[O-])cc1)c1cccs1,–,–,·,–
O=C(NC(c1ccc(F)cc1)c1ccc2ccccc2n1)C1CCN(Cc2ccc3ccccc3n2)CC1 (stereo not given),–,–,?,–
CCc1ccccc1NC(=O)CSc1nc2n[nH]c(C)c2c(=N)n1-c1cccc(OC)c1,–,–,-69.9,?
CC(C)CNS(=O)(=O)c1ccc(OCC(=O)Nc2ccc(F)cc2F)cc1,–,–,–,–
COc1ccc(NC(C)=O)cc1S(=O)(=O)N1CCN(Cc2cccs2)CC1,–,–,–,–
Cc1ccc(OCCn2cc(C#N)c3ccccc32)cc1,-106%,–,–,–
O=C(N/N=C/c1cccc([N+](=O)[O-])c1O)c1cccs1,–,–,–,-91
CCN=C1Sc2nc3ccc(OCC)cc3cc2CN1CCOC,–,–,–,–
O=C(Oc1cccc2cccnc12)c1ccco1,-110%,–,?,?
CC(C)(C)c1cc(C(=O)NNC(=O)c2ccc(Cl)cc2)no1,–,–,–,–
O=C(Nc1cccc(C(=O)O)c1)/C(=C/c1cccc([N+](=O)[O-])c1)NC(=O)c1cccc(Br)c1,–,–,–,–
Cc1nn(CC(C)C)c(Cl)c1C(=O)NCC1CCCO1 (stereo not given),–,–,–,–
Cc1cc(C)n2c(Nc3ccc4c(c3)OCCO4)c(-c3ccccn3)nc2n1,–,–,?,-88.8
COc1cc2c(cc1OC)CN(CC(=O)Nc1ccc(C#N)cc1)CC2,-106.8%,–,–,–
SMILES,pAkt inh,CCT modulator,CtBP-E1A inh,Six1-Eya2 blk
COc1cc([N+](=O)[O-])cc(/C=N\NC(=O)C2COc3ccccc3O2)c1O (stereo not given),–,–,·,-89
CCC(C)NS(=O)(=O)c1ccc(OCC(=O)Nc2ccc(F)cc2F)cc1 (stereo not given),-111%,–,–,–
CC1CCC(NC(=O)C2(C)CCC(=O)N2Cc2cccnc2)CC1 (stereo not given),–,-35.5,–,–
COCCNC(=O)CSc1nc2ccccc2c(=O)n1CCCC(=O)NCc1ccccc1,–,-75.0,–,–
O=C(CSCc1cccc(Br)c1)N=Nc1c(O)[nH]c2ccccc12,–,–,–,–
NC(COCc1ccccc1)c1csc(Nc2ncccn2)n1 (stereo not given),–,–,-85.0,-80.9
Cc1nc(Nc2ccc(C(=O)O)cc2)nc(Nc2ccc(C(=O)O)cc2)c1[N+](=O)[O-],–,–,·,-75.1
CCN(CC)S(=O)(=O)c1ccc(C(=O)NC(=S)N2CCN(c3ccccc3O)CC2)cc1,–,-52.1,–,–
O=c1cc(-c2ccccc2Cl)oc2cccc(O)c12,–,–,·,–
Cc1ccc2nc(-c3ccc(NC(=O)CN(c4ccccc4C)S(C)(=O)=O)cc3)sc2c1,-107.3%,–,–,–
Cc1ccc(C)c(NC(=S)N(CCN(C)C)C(C)c2ccccn2)c1 (stereo not given),–,–,-65,-70
CN(C(=O)c1ccc(NC(=O)C2CCCN(C(=O)OC(C)(C)C)C2)cc1)C1CCCC1 (stereo not given),–,–,–,–
COc1ccc(C2=Nn3c(nnc3-c3ccc(OC)cc3)SC2)cc1,–,–,–,–
Cc1cc(OCC(O)CN2CCN(c3ccccn3)CC2)cc(C)c1Cl (stereo not given),–,–,–,–
Cc1sc2ncnc(N/N=C/c3cccc(O)c3)c2c1C,–,–,–,?
COc1cc(OC)c2cc(C(=O)N/N=C/c3cccc(OC)c3O)[nH]c2c1,–,–,-75.5,?
O=C(CCc1nc2ccccc2c(=O)[nH]1)N1CCCc2ccccc21,–,–,–,–
O=C(N/N=C/c1c[nH]c2ccccc12)c1cccs1,–,-40,–,–
Cc1cc(NCCCn2ccnc2)n2ncc(-c3ccccc3)c2n1,-90%,–,–,–
COc1ccc(-n2nc([N+](=O)[O-])c(=NCCC3=CCCCC3)n2O)cc1,–,–,?,-69.6
CCc1cnc(Nc2nc(C(N)Cc3ccc(Cl)cc3)cs2)nc1 (stereo not given),–,–,–,–
O=C1NC(c2ccccn2)Nc2sc3c(c21)CCC3 (stereo not given),–,–,-77.3,-80.1
O=C(CCS(=O)(=O)c1ccccc1)Nc1nc(-c2ccccn2)cs1,–,–,-80,–
O=C(Oc1cccc2ccccc12)c1ccco1,–,–,–,–
CC1(C)CC(NC(=O)C2CCN(S(=O)(=O)c3ccc(F)cc3)CC2)CC(C)(C)N1,–,–,–,–
SMILES,pAkt inh,CCT modulator,CtBP-E1A inh,Six1-Eya2 blk
O=C(CCN1C(=O)C2CCCCC2C1=O)N1CCN(S(=O)(=O)c2ccccc2)CC1 (stereo not given),–,–,–,–
Nc1ncnc2c1ncn2[C@@H]1O[C@H](C(=O)N2CCN(Cc3ccccn3)CC2)[C@@H](O)[C@H]1O,–,–,–,–
c1ccc(NC2=NCCN2CC2CCCCCC2)cc1,–,–,–,–
CC1CN(C(=O)c2cccc(S(=O)(=O)N3CCN(c4ccccc4)CC3)c2)CC(C)O1 (stereo not given),–,–,–,–
CN(CC(=O)Nc1ccc(OC(F)(F)F)cc1)C(=O)c1ccccc1SCC(=O)N1CCCC1,–,–,–,–
O=C(CN1CCC(NC(=O)Nc2ccccc2)CC1)Nc1ccc([N+](=O)[O-])cc1,–,–,–,–
Cc1cc(CN2CCC(n3nccc3NC(=O)c3ccccc3Cl)CC2)cc(C)c1O,–,–,·,–
COc1ccc2[nH]c3c(N4CCN(Cc5ccc6c(c5)OCO6)CC4)ncnc3c2c1,–,–,?,-65
O=c1c2ccccc2sn1-c1ccccc1,-106.7%,–,–,–
CCOC(=O)C1=C(C)N=C2SC(C(=O)OC)=CC(=O)N2C1c1cccc(OC)c1 (stereo not given),–,–,–,–
